Here are results for 31 sequences from article PMC10812921, “Transcriptional Coactivator BOB1 (OBF1, OCA-B) Modulates the Specificity of DNA Recognition by the POU-Domain Factors OCT1 and OCT2 in a Monomeric Configuration”.

Assay [1] deals with POU1 (OCT1 POU domain) (human, UniProt P14859 260-458). The experiment in a line: EMSA-SELEX-seq; no BOB1; 20 mM Tris-HCl pH 7.6, 140 mM NaCl, 10% glycerol, 0.5 mM EDTA, 0.05% Triton X-100, 0.1 mg/mL BSA, 0.1 mg/mL poly(dI-dC), 5 mM DTT, room temperature, 20 min; high values mean tight binding. To be noted: protein: recombinant; dsDNA, one strand shown. Put shortly: (§1)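 With or without 28 ng coactivator protein, 30 ng of tagged POU-domain protein was combined with 300 ng of a PCR-amplified double-stranded random 35-nt library in 20 μL Tris–HCl pH 7.6 binding buffer for 20 min at RT. The protein came from E. coli BL21 and had been purified under denaturing conditions and renatured. Four rounds of cutting complex bands from native 6% PAGE, elution and PCR amplification preceded Illumina sequencing. The binding preference figure is the percentage of sequenced 8-mers matching a motif pattern.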
Chain of POU1 (OCT1 POU domain) (P14859 260-458): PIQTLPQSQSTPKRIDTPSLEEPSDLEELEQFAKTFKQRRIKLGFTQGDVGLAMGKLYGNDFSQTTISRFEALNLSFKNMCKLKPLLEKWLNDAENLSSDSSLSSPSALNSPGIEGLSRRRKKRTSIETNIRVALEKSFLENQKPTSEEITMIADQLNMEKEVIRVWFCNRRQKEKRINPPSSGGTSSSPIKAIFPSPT

For assay [2], the target named is T1, POU2 (OCT2 POU domain) (human, UniProt P09086 175-386).
T1 sequence: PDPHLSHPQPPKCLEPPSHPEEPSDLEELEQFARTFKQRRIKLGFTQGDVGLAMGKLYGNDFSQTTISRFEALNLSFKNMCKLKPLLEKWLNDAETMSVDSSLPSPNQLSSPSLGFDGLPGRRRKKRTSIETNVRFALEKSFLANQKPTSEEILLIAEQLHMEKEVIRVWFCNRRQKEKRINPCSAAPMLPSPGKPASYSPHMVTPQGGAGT
The assay is described as above. To be noted: protein: recombinant; dsDNA, one strand shown. The procedure, abridged: as §1

The target in assay [3] is POU1 (OCT1 POU domain);BOB1 (OBF1, OCA-B) (human;human, UniProt P14859;Q16633 260-458;1-256, |). The experiment in a line: EMSA-SELEX-seq; with BOB1 (ternary complex band); 20 mM Tris-HCl pH 7.6, 140 mM NaCl, 10% glycerol, 0.5 mM EDTA, 0.05% Triton X-100, 0.1 mg/mL BSA, 0.1 mg/mL poly(dI-dC), 5 mM DTT, room temperature, 20 min; high values mean tight binding. To be noted: protein: recombinant;recombinant; copies: 1;1; dsDNA, one strand shown. The procedure, abridged:
as §1
A general note: Mobility shift assays separate free from complexed probe on a gel.

Assay [4] addresses T2, POU2 (OCT2 POU domain);BOB1 (OBF1, OCA-B) (human;human, UniProt P09086;Q16633 175-386;1-256, |).
T2 sequence 1: T1 sequence
T2 sequence 2: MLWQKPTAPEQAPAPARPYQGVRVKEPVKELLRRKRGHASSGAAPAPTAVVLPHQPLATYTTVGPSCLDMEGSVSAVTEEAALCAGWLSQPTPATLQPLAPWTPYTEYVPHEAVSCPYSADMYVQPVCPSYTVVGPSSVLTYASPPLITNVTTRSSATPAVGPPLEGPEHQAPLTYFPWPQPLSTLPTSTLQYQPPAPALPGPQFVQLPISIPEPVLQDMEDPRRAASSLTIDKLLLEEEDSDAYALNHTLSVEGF
The assay is described as above. The settings on record: protein: recombinant;recombinant; copies: 1;1; dsDNA, one strand shown. Put shortly:
as §1

As to ATAGAAAC, the binding signal is 0.0328 % of ANNNNAAN 8-mers in assay [1], 0.0455 % of ANNNNAAN 8-mers in assay [2], 0.0339 % of ANNNNAAN 8-mers in assay [3] and 0.0355 % of ANNNNAAN 8-mers in assay [4].
As to AGGTAAAG, the binding signal in assay [1] is 0.0801 % of ANNNNAAN 8-mers; in assay [2] it was 0.0708 % of ANNNNAAN 8-mers; in assay [3], 0.116 % of ANNNNAAN 8-mers; in assay [4], 0.071 % of ANNNNAAN 8-mers.
As for ATCCAAAT, the binding signal in assay [1] was 0.131 % of ANNNNAAN 8-mers; in assay [2] it was 0.11 % of ANNNNAAN 8-mers; in assay [3], 0.209 % of ANNNNAAN 8-mers; in assay [4], 0.133 % of ANNNNAAN 8-mers.
For AACTGAAG, the binding signal in assay [1] was 0.0256 % of ANNNNAAN 8-mers; in assay [2] it was 0.0391 % of ANNNNAAN 8-mers; in assay [3] it was 0.0215 % of ANNNNAAN 8-mers; in assay [4], 0.0338 % of ANNNNAAN 8-mers.
For AGCGGAAC the same measures were 0.0183 % of ANNNNAAN 8-mers, 0.0224 % of ANNNNAAN 8-mers, 0.0129 % of ANNNNAAN 8-mers and 0.0157 % of ANNNNAAN 8-mers.
Regarding ATAATAAC, the binding signal in assay [1] is 0.0873 % of ANNNNAAN 8-mers; in assay [2], 0.101 % of ANNNNAAN 8-mers; in assay [3], 0.0496 % of ANNNNAAN 8-mers; in assay [4], 0.0603 % of ANNNNAAN 8-mers.
As to AGAACAAG, the binding signal was 0.0221 % of ANNNNAAN 8-mers in assay [1], 0.0334 % of ANNNNAAN 8-mers in assay [2], 0.0219 % of ANNNNAAN 8-mers in assay [3] and 0.0231 % of ANNNNAAN 8-mers in assay [4].
For ACAGAAAC, the binding signal in assay [1] is 0.0278 % of ANNNNAAN 8-mers; in assay [2], 0.0259 % of ANNNNAAN 8-mers; in assay [3], 0.0269 % of ANNNNAAN 8-mers; in assay [4], 0.0231 % of ANNNNAAN 8-mers.
The corresponding values for AATACAAA are 0.134 % of ANNNNAAN 8-mers, 0.108 % of ANNNNAAN 8-mers, 0.148 % of ANNNNAAN 8-mers and 0.121 % of ANNNNAAN 8-mers.
The corresponding values for AGGATAAT are 0.168 % of ANNNNAAN 8-mers, 0.209 % of ANNNNAAN 8-mers, 0.0952 % of ANNNNAAN 8-mers and 0.106 % of ANNNNAAN 8-mers.
Consider AGGGAAAT, for which the binding signal in assay [1] was 0.549 % of ANNNNAAN 8-mers; in assay [2] it was 0.365 % of ANNNNAAN 8-mers; in assay [3], 0.963 % of ANNNNAAN 8-mers; in assay [4], 0.713 % of ANNNNAAN 8-mers.
In the case of AAACCAAT, the binding signal in assay [1] was 0.0336 % of ANNNNAAN 8-mers; in assay [2], 0.0265 % of ANNNNAAN 8-mers; in assay [3], 0.0437 % of ANNNNAAN 8-mers; in assay [4] it was 0.0347 % of ANNNNAAN 8-mers.
For AATGAAAA the same measures were 0.164 % of ANNNNAAN 8-mers, 0.152 % of ANNNNAAN 8-mers, 0.202 % of ANNNNAAN 8-mers and 0.114 % of ANNNNAAN 8-mers.
ACGAGAAT: the binding signal in assay [1] was 0.0492 % of ANNNNAAN 8-mers; in assay [2], 0.0547 % of ANNNNAAN 8-mers; in assay [3], 0.0347 % of ANNNNAAN 8-mers; in assay [4], 0.0553 % of ANNNNAAN 8-mers.
As to ACAGGAAA, the binding signal in assay [1] is 0.0526 % of ANNNNAAN 8-mers; in assay [2], 0.0506 % of ANNNNAAN 8-mers; in assay [3] it was 0.0702 % of ANNNNAAN 8-mers; in assay [4], 0.0603 % of ANNNNAAN 8-mers.
As for ATAACAAT, the binding signal is 0.0622 % of ANNNNAAN 8-mers in assay [1], 0.088 % of ANNNNAAN 8-mers in assay [2], 0.0496 % of ANNNNAAN 8-mers in assay [3] and 0.0735 % of ANNNNAAN 8-mers in assay [4].
ATTGTAAG: the binding signal was 0.0507 % of ANNNNAAN 8-mers in assay [1], 0.0685 % of ANNNNAAN 8-mers in assay [2], 0.0593 % of ANNNNAAN 8-mers in assay [3] and 0.0594 % of ANNNNAAN 8-mers in assay [4].
In the case of AGGCAAAG, the binding signal in assay [1] was 0.146 % of ANNNNAAN 8-mers; in assay [2] it was 0.0783 % of ANNNNAAN 8-mers; in assay [3], 0.258 % of ANNNNAAN 8-mers; in assay [4], 0.13 % of ANNNNAAN 8-mers.
The corresponding values for AATGTAAG are 0.104 % of ANNNNAAN 8-mers, 0.106 % of ANNNNAAN 8-mers, 0.089 % of ANNNNAAN 8-mers and 0.0958 % of ANNNNAAN 8-mers.
Regarding AGCTTAAT, the binding signal in assay [1] was 0.0645 % of ANNNNAAN 8-mers; in assay [2], 0.0972 % of ANNNNAAN 8-mers; in assay [3] it was 0.0449 % of ANNNNAAN 8-mers; in assay [4] it was 0.0578 % of ANNNNAAN 8-mers.
As for ATACCAAG, the binding signal was 0.0252 % of ANNNNAAN 8-mers in assay [1], 0.0334 % of ANNNNAAN 8-mers in assay [2], 0.0238 % of ANNNNAAN 8-mers in assay [3] and 0.0305 % of ANNNNAAN 8-mers in assay [4].
The corresponding values for ATGATAAT are 0.513 % of ANNNNAAN 8-mers, 0.582 % of ANNNNAAN 8-mers, 0.138 % of ANNNNAAN 8-mers and 0.135 % of ANNNNAAN 8-mers.
Regarding AGTTGAAA, the binding signal in assay [1] was 0.0477 % of ANNNNAAN 8-mers; in assay [2], 0.0489 % of ANNNNAAN 8-mers; in assay [3], 0.0531 % of ANNNNAAN 8-mers; in assay [4], 0.0512 % of ANNNNAAN 8-mers.
In the case of ACTCAAAC, the binding signal in assay [1] was 0.0187 % of ANNNNAAN 8-mers; in assay [2] it was 0.027 % of ANNNNAAN 8-mers; in assay [3] it was 0.03 % of ANNNNAAN 8-mers; in assay [4], 0.0149 % of ANNNNAAN 8-mers.
ATAACAAG: the binding signal in assay [1] was 0.0458 % of ANNNNAAN 8-mers; in assay [2], 0.0621 % of ANNNNAAN 8-mers; in assay [3] it was 0.0355 % of ANNNNAAN 8-mers; in assay [4], 0.0462 % of ANNNNAAN 8-mers.
As for ACGAAAAG, the binding signal is 0.032 % of ANNNNAAN 8-mers in assay [1], 0.0368 % of ANNNNAAN 8-mers in assay [2], 0.046 % of ANNNNAAN 8-mers in assay [3] and 0.0413 % of ANNNNAAN 8-mers in assay [4].
As to ACTTTAAC, the binding signal in assay [1] is 0.032 % of ANNNNAAN 8-mers; in assay [2], 0.0345 % of ANNNNAAN 8-mers; in assay [3], 0.0304 % of ANNNNAAN 8-mers; in assay [4], 0.0355 % of ANNNNAAN 8-mers.
Regarding ACTAGAAA, the binding signal in assay [1] is 0.032 % of ANNNNAAN 8-mers; in assay [2], 0.0322 % of ANNNNAAN 8-mers; in assay [3], 0.0261 % of ANNNNAAN 8-mers; in assay [4] it was 0.0305 % of ANNNNAAN 8-mers.
As to AAAGGAAC, the binding signal in assay [1] was 0.0435 % of ANNNNAAN 8-mers; in assay [2] it was 0.0443 % of ANNNNAAN 8-mers; in assay [3], 0.0476 % of ANNNNAAN 8-mers; in assay [4], 0.0371 % of ANNNNAAN 8-mers.
With AAGTAAAA, the binding signal was 0.108 % of ANNNNAAN 8-mers in assay [1], 0.0967 % of ANNNNAAN 8-mers in assay [2], 0.132 % of ANNNNAAN 8-mers in assay [3] and 0.0693 % of ANNNNAAN 8-mers in assay [4].
Take ATGTAAAC: the binding signal is 0.249 % of ANNNNAAN 8-mers in assay [1], 0.196 % of ANNNNAAN 8-mers in assay [2], 0.293 % of ANNNNAAN 8-mers in assay [3] and 0.227 % of ANNNNAAN 8-mers in assay [4].
